Screening results: PubChem, The Scripps Research Institute Molecular Screening Center
LEDGF integ inh – blockers of LEDGF/p75-dependent integrase strand transfer – biochemical, TR-FRET, high throughput, primary screen. HIV-1 integrase (with human LEDGF/p75). TR-FRET IN-LEDGF/p75 DNA integration, Eu/Cy5. inhibition, % at 3.7 µM. 370,000 compounds, 0.64% hits. AID 743269, 2014;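 active = inhibition above the screen-wide mean plus 3 SD, cut at about 13% in these data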;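 also: signal is the Cy5 over europium emission ratio at 671 and 618 nm; 0% = plate median of compound wells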
PRMT1 FP inh – PRMT1 methyltransferase inhibitors, primary screen, biochemical, fluorescence polarization; AID 652257, 2013; Protein arginine N-methyltransferase 1 (Homo sapiens), Q99873; recombinant PRMT1, activity-based probe fluorescence polarization; inhibition, % at 2.79 µM; 370,000 compounds, 1.3% hits;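 active = inhibition above about 21% made by adding two undisclosed values, limit read from the data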
MBD2 inh – inhibitors of MBD2 binding to methylated DNA, primary screen, biochemical, TR-FRET, DNA-binding domain, human; MBD2 binding to methylated oligonucleotide; inhibition, % at 4.4 µM; 370,000 compounds, 0.31% hits; AID 686964, 2013; in the data active = inhibition above about 13%
Target sequence (Q9UBB5 whole entry, looked up, the tested form may be a part): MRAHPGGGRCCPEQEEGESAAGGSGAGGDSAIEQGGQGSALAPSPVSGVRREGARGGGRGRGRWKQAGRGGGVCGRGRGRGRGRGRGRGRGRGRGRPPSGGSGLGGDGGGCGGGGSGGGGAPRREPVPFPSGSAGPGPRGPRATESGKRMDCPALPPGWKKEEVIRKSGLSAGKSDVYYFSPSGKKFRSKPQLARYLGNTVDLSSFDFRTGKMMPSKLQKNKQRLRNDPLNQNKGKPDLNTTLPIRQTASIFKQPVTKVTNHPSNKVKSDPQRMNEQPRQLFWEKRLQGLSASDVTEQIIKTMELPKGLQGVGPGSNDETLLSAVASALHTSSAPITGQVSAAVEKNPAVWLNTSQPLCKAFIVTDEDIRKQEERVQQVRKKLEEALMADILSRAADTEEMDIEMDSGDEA
UHRF1 MBD2 ctr – UHRF1 methylated DNA binding inhibitors, primary screen, counter-screen for MBD2 inhibitor project, biochemical, TR-FRET, human UHRF1, single concentration | E3 ubiquitin-protein ligase UHRF1 (Homo sapiens), Q96T88 | UHRF1 binding to methylated oligo | inhibition, % at 4.4 µM | 370,000 compounds, 0.75% hits | AID 687016, 2013; in the data active = inhibition above about 21%;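 also: UHRF1 SRA domain binding a hemimethylated CpG hairpin DNA probe; 0% = median of test compound wells and 100% = reference inhibitor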
PRMT1 inh conf – PRMT1 methyltransferase inhibitors, confirmation, biochemical, fluorescence polarization, triplicate; shares compounds with PRMT1 FP inh; recombinant His-PRMT1, activity-based probe fluorescence polarization; inhibition, % at 2.79 µM; 3,300 compounds, 42% hits;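 active = mean inhibition across replicates above the hit cutoff derived for the earlier primary screen, cut at about 22% in these data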
* marks the source's active call; other numbers are inactive results; · = not tested or not shown. Rows were chosen to be rich in hits. Some 2.5% of all compounds tested hit in one or more screens of this group.

SMILES	LEDGF integ inh	PRMT1 FP inh	MBD2 inh	UHRF1 MBD2 ctr	PRMT1 inh conf
O=C1NCCCc2c1oc1cc(Br)c(O)c(Br)c21	-3	6	-5	1	·
Cc1ccnc(NC(=O)CCC(=O)N(CC(=O)NC(C)(C)C)c2ccc3c(c2)OCCO3)c1	-1	-1	-1	0	·
CCCCNc1ccc2c3c(cccc13)C(=O)N(CCCC)C2=O	0	155*	-5	-19	133*
CCN1CCN(c2ccc(NC(=O)c3cc(S(=O)(=O)N4CCCC4)ccc3Cl)cc2)CC1	1	-3	3	10	·
COc1ccc(S(=O)(=O)NCc2cccnc2)cc1NC(=O)c1ccccc1C	-1	48*	2	0	6
COc1cc(OC)c(C2CC(=O)N3CN(c4ccc(C)cc4)CSC3=C2C#N)cc1OC (configuration not stated)	13	62*	-6	0	93*
CC(=O)NNC(=S)NC(=O)c1cccc([N+](=O)[O-])c1	-2	48*	7	3	0
COc1ccc(C(=O)Nc2ncc3c(n2)CC(c2ccco2)CC3=O)cc1 (configuration not stated)	0	6	-5	-3	·
CCCn1c(NC(=O)c2ccc(F)cc2)nc2ccccc21	7	-3	3	-4	·
O=C(N[C@H](C(=O)N1CCC[C@H]1C(=O)NCc1ccccc1)C1CCCCC1)c1ccc(Cl)cc1Cl	3	-4	-3	-1	·
COc1ccc(N2CCN(C(=O)CCc3ccccc3)CC2)cc1	0	-1	0	4	·
O=C(CSC1CC(=O)N(c2ccc(C(=O)O)cc2)C1=O)Nc1ccc(Cl)cc1 (configuration not stated)	-1	39*	4	15	34*
CCC(=O)N1CCN(c2ccccc2NC(=O)COc2cc(C)ccc2C(C)C)CC1	0	112*	3	1	-4
O=C(NCc1ccc2c(c1)OCO2)c1ccccc1Cl	7	-2	-4	-2	·
Cc1sc(NC(=O)c2sc3nc4c(C)cccc4cc3c2N)c(C#N)c1C	8	31*	-5	-3	0
O=c1oc2c3c4c(cc2c(C(F)(F)F)c1CCN1CCOCC1)CCCN4CCC3	4	53*	-1	-1	24*
C[C@@H]1CN([C@@H](C)CO)C(=O)c2cc(Br)cnc2O[C@H]1CN(C)C(=O)CCN1CCCCC1	1	-2	-1	-2	·
CCOc1ccc(S(=O)(=O)n2c([N+](=O)[O-])cnc2C)c(C)c1C	2	-1	-4	1	·
CCCCN=Cc1sc2ccc(OCC)cc2c1O	-4	30*	-1	2	32*
CN(Cc1ccc2c(c1)CCCN2C)C(=O)[C@H]1O[C@@H](n2ccc(=O)[nH]c2=O)[C@H](O)[C@@H]1O	-3	52*	0	-1	7
CCC[C@H]1[C@@H](OC(=O)Oc2ccc([N+](=O)[O-])cc2)CC[C@@]23CCCN2C(=O)CCC[C@@H]13	2	-2	4	-1	·
Cc1nc(SCC(=O)c2cccc([N+](=O)[O-])c2)n[nH]1	-2	30*	-1	3	7
CC(=O)Nc1cccc(N2C(=O)CC(N3CCC(C(=O)N4CCCCC4)CC3)C2=O)c1 (configuration not stated)	-1	79*	4	0	1
O=C(COC(=O)c1cc(-c2ccco2)nc2ccccc12)NCc1ccccc1	7	36*	-3	-4	9
c1coc(C2Nc3ccccc3-c3nc4ccccc4n32)c1 (configuration not stated)	3	45*	-3	-4	-1
SMILES	LEDGF integ inh	PRMT1 FP inh	MBD2 inh	UHRF1 MBD2 ctr	PRMT1 inh conf
Cc1ccc2cc(CN(Cc3ccc4c(c3)OCO4)Cc3nnnn3Cc3ccco3)c(=O)[nH]c2c1C	5	61*	-4	-1	5
CCN(CC)c1ccc(C=Nc2ccc(C)cc2)c(O)c1	0	1	-5	-2	·
COc1ccc(S(=O)(=O)N2CCC(c3nc4ccccc4o3)CC2)c(OC)c1	-2	-6	-2	3	·
CCOC(=O)C1CCCN(C2CC(=O)N(c3ccccc3)C2=O)C1 (configuration not stated)	2	57*	-3	1	0
CCN(CC)CCCNc1nc(-c2ccccc2)nc2ccccc12	-5	2	3	6	·
Cc1c([N+](=O)[O-])c(C(=O)Sc2ccc(Br)cc2)nn1C	-4	50*	-1	7	75*
O=C(CSc1ccccc1)NC1CCCCN(Cc2cccc(Cl)c2)C1=O (configuration not stated)	-3	-2	1	-1	·
Cc1cc(=O)[nH]c(SCn2nnc3ccccc3c2=O)n1	3	31*	-2	2	6
O=C(/C=C/c1ccco1)N(Cc1ccc(Cl)cc1)C1CCS(=O)(=O)C1 (configuration not stated)	5	28*	7	0	2
O=C1c2ccccc2C(c2nnnn2-c2ccc3c(c2)OCCO3)N1CCc1ccccc1F (configuration not stated)	1	3	-3	-3	·
O=C(c1cccc(S(=O)(=O)N2CCCCCC2)c1)N1CCN(c2ccccc2F)CC1	2	-1	2	-2	·
Cn1sc2ccccc2c1=O	-4	71*	-1	2	77*
O=C(N/N=C/c1ccc(N2CCCCC2)o1)c1ccccc1[N+](=O)[O-]	4	31*	-6	-5	5
Cc1c(O)nc(SCC(=O)Nc2nccs2)n(-c2ccccc2F)c1=O	-1	28*	2	-1	18
O=C(CCC(=O)N1CCN(C2c3ccccc3-c3ccccc32)CC1)Nc1nnc(C(F)(F)F)s1	2	-1	-6	-4	·
Nc1nc2ccc(S(=O)(=O)N3CCCCC3)cc2s1	-3	30*	-2	-1	73*
CC(C(=O)OCC(=O)c1ccc([N+](=O)[O-])cc1)N1C(=O)C2C3C=CC(C3)C2C1=O (configuration not stated)	5	28*	-5	1	4
COc1cc2cc(CCCOC(=O)CCC(=O)O)oc(=O)c2cc1OC	1	0	0	2	·
N#CC1=C(N)NC(=S)C(C(N)=O)C1c1ccc([N+](=O)[O-])cc1 (configuration not stated)	0	67*	-4	-3	12
COC(=O)[C@@]1(Cc2ccc(F)cc2)[C@H]2c3cc(C(=O)N4CCCC4)n(Cc4ccc(C)c(F)c4F)c3C[C@H]2CN1C(=O)c1ccccc1	-1	-5	-2	-2	·
